From PubChem BioAssay
Many of the other results were omitted from the sample, so hits are more common in it than they were.
GIRK2 activator = activators of NPY4-receptor-primed GIRK2 channels, summary, cell-based, HEK293, thallium flux | 34,000 tested, under 10 active | G protein-activated inward rectifier potassium channel 2 (Homo sapiens), P48051 | activation (% efficacy), % for hits at 37.5 µM | HEK293 GIRK2/NPY4 cells, thallium flux fluorescence | AID 1259324, 2017;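 active = primary screen hit, no activity in plain HEK293 cells, and in GIRK2-only cells above 5% efficacy rising with concentration; inactive = the rest, including fluorescent compounds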;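 also: efficacy is normalized control-subtracted fluorescence 15 s after thallium addition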
GluA2 TARP mod = modulators of GluA2-stargazin AMPA receptor complexes, primary screen, cell-based, membrane potential dye | calls only at 30 µM | HEK293 GluA2+stargazin, membrane potential dye (FDSS), glutamate EC50; hits were called plate by plate, in both directions | 3.5% of 40,000 active | Voltage-dependent calcium channel gamma-2 subunit (Mus musculus) + Glutamate receptor 2 … | AID 1259245, 2017;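 active = any of four per-well response measures lying three or more SD from its plate-wide compound average, in either direction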
Target sequence (O88602 whole entry, looked up): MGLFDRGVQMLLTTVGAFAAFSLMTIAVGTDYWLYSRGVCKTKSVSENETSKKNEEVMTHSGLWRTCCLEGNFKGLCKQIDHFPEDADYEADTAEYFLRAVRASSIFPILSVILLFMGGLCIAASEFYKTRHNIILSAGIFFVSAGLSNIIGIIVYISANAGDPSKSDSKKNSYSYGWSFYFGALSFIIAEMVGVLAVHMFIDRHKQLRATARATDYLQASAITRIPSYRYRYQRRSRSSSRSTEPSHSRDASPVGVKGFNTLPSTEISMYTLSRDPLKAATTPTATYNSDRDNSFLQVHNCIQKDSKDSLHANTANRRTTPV
Target sequence (P19491 whole entry, looked up): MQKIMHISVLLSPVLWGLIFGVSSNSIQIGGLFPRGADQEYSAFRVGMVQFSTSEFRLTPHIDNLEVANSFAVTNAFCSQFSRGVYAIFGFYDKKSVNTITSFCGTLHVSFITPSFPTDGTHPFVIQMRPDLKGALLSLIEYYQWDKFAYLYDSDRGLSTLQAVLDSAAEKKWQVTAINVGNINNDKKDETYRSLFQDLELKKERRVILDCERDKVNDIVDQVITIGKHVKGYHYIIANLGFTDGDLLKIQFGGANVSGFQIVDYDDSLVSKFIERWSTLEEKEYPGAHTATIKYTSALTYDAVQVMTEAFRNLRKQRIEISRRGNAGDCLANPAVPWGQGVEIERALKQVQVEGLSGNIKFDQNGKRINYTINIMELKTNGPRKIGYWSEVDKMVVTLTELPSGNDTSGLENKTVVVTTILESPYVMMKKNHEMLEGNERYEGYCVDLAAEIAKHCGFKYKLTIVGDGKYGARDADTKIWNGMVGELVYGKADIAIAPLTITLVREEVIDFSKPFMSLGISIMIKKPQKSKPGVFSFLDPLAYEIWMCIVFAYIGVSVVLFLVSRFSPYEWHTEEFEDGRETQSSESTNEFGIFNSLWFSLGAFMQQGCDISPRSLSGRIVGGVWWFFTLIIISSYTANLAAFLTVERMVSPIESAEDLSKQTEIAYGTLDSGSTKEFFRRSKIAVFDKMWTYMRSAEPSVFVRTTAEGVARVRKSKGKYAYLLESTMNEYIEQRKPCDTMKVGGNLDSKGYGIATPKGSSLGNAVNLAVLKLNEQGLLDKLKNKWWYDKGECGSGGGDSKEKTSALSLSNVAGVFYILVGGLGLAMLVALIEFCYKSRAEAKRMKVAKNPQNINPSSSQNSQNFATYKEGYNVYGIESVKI
Starred values were filed as active, the others as inactive; i = inactive; . = no result given; + = active, no number.

SMILES	GIRK2 activator	GluA2 TARP mod
CCOC(=O)c1sc2cccc(F)c2c1S(=O)(=O)Nc1cc(Cl)c(OC)cc1OC	.	+
O=C(c1ccc(Br)o1)N1CCN(c2ncnc3c2nnn3-c2ccc(F)cc2)CC1	.	i
Cc1cccc(NC(=O)CCc2csc(NC(=O)c3ccc(F)cc3)n2)c1C	i	i
CCOc1ccc(-c2cn(-c3ccc(C)cc3)c(=S)[nH]2)cc1	i	i
Cc1nn(C2CCS(=O)(=O)C2)c(C)c1CC(=O)Nc1ccc2c(c1)Cc1ccccc1-2 (stereo not drawn)	i	i
COc1cccc2cc(C(=O)NCC3CCN(c4ncccn4)CC3)c(=O)oc12	i	+
CC(C)N1CCC(CNC(=O)C(=O)NCc2ccc3c(c2)OCO3)CC1	i	i
COc1ccccc1CCNC(=O)CC1CCCCN1S(=O)(=O)c1ccc(Cl)cc1 (stereo not drawn)	.	+
COc1ccc(-c2nnc(NC(=O)Cc3ccc(C)cc3)o2)c(OC)c1	i	i
COC(=O)c1ccccc1NC(=O)Cn1cc(-c2ccccc2)c(N(C)C)n1	i	.
O=C1CC2(CCN(C(=O)c3ccc(-c4ccccc4)cc3)CC2)Oc2ccccc21	.	i
CC(C(=O)Nc1cccc(Br)c1)N1C(=O)c2ccccc2S1(=O)=O (stereo not drawn)	i	+
CS(=O)(=O)N1CCN(C(=O)c2nc(-c3cnccn3)no2)CC1	i	i
Cc1nc(NC(=O)c2ccc(S(=O)(=O)N(C)Cc3ccccc3)cc2)sc1C	i	i
CCCc1ccc(S(=O)(=O)NCC2CCN(C3CCCC3)CC2)cc1	.	+
Cc1cc(C)c2c(n1)sc1c(=O)n(CC(=O)NCc3ccccc3Cl)c(C)nc12	i	.
Cc1ccc(CNC(=O)Cn2cnc(C(C)C)cc2=O)cc1	i	+
Cc1ccc(C)c(S(=O)(=O)N2CCCN(CCn3cccn3)CC2)c1	i	i
CC(C(=O)Nc1nc2ccc(S(C)(=O)=O)cc2s1)N1C(=O)c2ccccc2S1(=O)=O (stereo not drawn)	.	i
Cc1cc(C)cc(NC(=O)N2CCC3(CC2)NC(=O)N(Cc2ccc(Cl)cc2)C3=O)c1	i	i
Cc1ccc2nc(NC(=O)c3ccc(=O)n(Cc4cccc(F)c4)n3)sc2c1	i	i
CCc1ccc(NCc2cc3cc4c(cc3n(CC(=O)Nc3cc(C)ccc3C)c2=O)OCCO4)cc1	i	i
COc1ccc(C)cc1S(=O)(=O)N1CC(C)CC(C)C1 (stereo not drawn)	.	i
O=C(c1cc2ccccc2oc1=O)N1CCN(C(=O)c2cnn3ccccc23)CC1	i	i
COC(=O)c1ccccc1N=Nc1c(N)[nH]n(-c2ccccc2)c1=O	.	+
SMILES	GIRK2 activator	GluA2 TARP mod
CCOc1ccc(-c2ccc(N3CCN(C(=O)Cc4noc5ccccc45)CC3)nn2)cc1	i	i
Cc1cc2c(cc1C)NC(CC(=O)NCC(C)C)C(=O)N2 (stereo not drawn)	.	i
O=C(Nc1nc2ccc(Cl)cc2s1)C1CCCN(c2ccc(-n3ccnc3)nn2)C1 (stereo not drawn)	i	i
O=C(c1ccccc1F)N1CCC(Cn2cccn2)CC1	i	i
COc1ccc(CNC(=O)C(=O)Nc2ccc3c(c2)N(C(=O)C(C)C)CCC3)cc1	i	i
Cc1cc(NC(=O)Cc2ccc(F)cc2)n(C2CCS(=O)(=O)C2)n1 (stereo not drawn)	i	i
O=C(CSc1nccn(-c2ccc(Cl)cc2)c1=O)Nc1ccc(F)cc1F	.	+
COc1ccc(S(=O)(=O)CC(=O)Nc2cccc(Br)c2)cc1	i	+
CCN(CC)S(=O)(=O)c1ccc(C(=O)Nc2cc(-c3cccs3)nn2CCO)cc1	i	+
CCN(Cc1ccccc1)CC(O)COC12CC3CC(CC(C3)C1)C2 (stereo not drawn)	.	i
O=C(Cc1cccc2ccccc12)NCC1CCN(c2ncccn2)CC1	i	i
CC(C)(C)c1cc(NC(=O)c2csc(-c3cnccn3)n2)on1	i	i
COc1ccc(N2CC(C)Cn3c2nc2c3c(=O)n(Cc3ccccc3)c(=O)n2C)cc1 (stereo not drawn)	.	i
CCOC(=O)Nc1nc(CC(=O)Nc2ccc(F)c(Cl)c2)cs1	i	.
CC(=O)OCCCCn1c(COc2ccccc2)nc2ccccc21	i	+
O=C(Cn1c(=O)n(C2CC2)c(=O)c2nscc21)Nc1ccc(F)c(Cl)c1	i	+
COc1ccc(CCNC(=O)CC2CCCCN2S(=O)(=O)c2ccc(OC)cc2)cc1 (stereo not drawn)	.	i
COc1cccc(C(=O)Nc2nc3ncccc3cc2-c2ccccc2)c1	i	+
CCCNC(=O)c1ccc(Cn2c(SCC(=O)NC(C)C)nc3ccccc3c2=O)cc1	i	i
CC(C)(C)C(=O)Nc1nnc(Cc2cccs2)o1	i	i
COc1cccc(C(CNC(=O)C(=O)Nc2cc(C)nc3ccccc23)N2CCOCC2)c1 (stereo not drawn)	i	i
O=S(=O)(c1cccs1)N1CCN(c2ccc(-c3ccccc3)nn2)CC1	i	i
Cc1ccccc1C(=O)N1CCC2(CC1)CC(=O)c1ccccc1O2	.	+
CCCC(CCC)C(=O)N1CCN(c2nccn2C)CC1	i	.
COc1cc(/C=C2\SC(=S)N(c3ccc(O)c(C(=O)O)c3)C2=O)ccc1O	.	i
SMILES	GIRK2 activator	GluA2 TARP mod
O=C(Nc1nc(C(=O)N2CCc3ccccc3C2)co1)c1ccco1	i	+
COc1cc2cc(CNc3ccccc3)c(=O)n(CC(=O)Nc3ccc4c(c3)OCO4)c2cc1OC	.	+
O=C(Nc1nnc(Cc2cccs2)o1)c1cc2ccccc2oc1=O	i	+
O=C(Nc1ccc(CC(=O)N2CCC(O)CC2)cc1)c1cc(-c2ccco2)on1	i	.
Cc1c(Cl)cccc1NC(=O)c1ccc(O)cc1	.	i
COc1ccccc1N1CCN(S(=O)(=O)c2ccc(F)c(C(=O)Nc3ccc(Cl)cc3)c2)CC1	.	+
COCc1ccc(C(=O)Nc2nnc(C(C)C)s2)o1	i	i
COc1ccc(CCC(=O)NCC2CCN(C(=O)c3cccnc3SC)CC2)cc1	i	i
CCOc1cn(-c2ccc(F)cc2)nc1C(=O)Nc1cc(Cl)ccc1Cl	i	i
CC(C)c1cc(=O)n(CC(=O)NCCOc2ccc(F)cc2)cn1	i	i
CNC(=O)C(=O)Nc1cccc(N2CCCC2=O)c1	i	i
Cc1c(NC(=S)NC(=O)c2ccccc2Cl)c(=O)n(-c2ccccc2)n1C	i	i
O=C(NCCn1ncc2c(N3CCOCC3)ncnc21)c1ccc(=O)oc1	.	i
CCOC(=O)CCC(=O)N1CCC(COCc2cc(OC)cc(OC)c2)CC1	i	i
COc1ccc(S(=O)(=O)N2CCCc3cc(NC(=O)C(C)(C)C)ccc32)cc1	.	+
